Substitutions are numbered along the chain they refer to.

Common to all, as to assay: RNA Bind-n-Seq (nitrocellulose filter binding and sequencing); miR-122 guide loaded in AGO2; 60 min incubation; 30 mM Tris pH 8.0, 100 mM potassium acetate, 2 mM magnesium acetate, 0.5 mM TCEP, 0.005% NP-40, 0.01 mg/ml yeast tRNA; 3 nM AGO2-miR-122, 100 nM RNA library; 60; high values mean tight binding
Details in all cases: protein: recombinant; tags: His6 (N-terminal, pFastBac HTA)

Test [1] has as its target AGO2 WT (phosphosite mutant background) (Homo sapiens, UniProt Q9UKV8 1-859, S387D;S824A;S828D;S831D;S834A). The procedure, abridged: (§1)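 His-tagged AGO2 was expressed in Sf9 insect cells by baculovirus, loaded with a synthetic guide RNA, and purified by Ni-NTA and a biotinylated capture oligo. Bound RNA was extracted, reverse-transcribed, barcode-amplified and Illumina-sequenced. Fold enrichment is each sequence's read fraction divided by its input-library read fraction.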

Another test addresses AGO2 L192P (Homo sapiens, UniProt Q9UKV8 1-859, L192P;S387D;S824A;S828D;S831D;S834A). The method, boiled down: as §1
Another test addresses AGO2 A367P (Homo sapiens, UniProt Q9UKV8 1-859, A367P;S387D;S824A;S828D;S831D;S834A). The procedure, abridged:
as §1

The target of the next test is AGO2 T357M (Homo sapiens, UniProt Q9UKV8 1-859, T357M;S387D;S824A;S828D;S831D;S834A). The method, boiled down: as §1
The target of a further test is AGO2 F182del (Homo sapiens, UniProt Q9UKV8 1-859, S387D;S824A;S828D;S831D;S834A;del182-182). The method, boiled down:
as §1

Chain of AGO2 L192P (Q9UKV8 whole entry L192P/S387D/S824A/S828D/S831D/S834A): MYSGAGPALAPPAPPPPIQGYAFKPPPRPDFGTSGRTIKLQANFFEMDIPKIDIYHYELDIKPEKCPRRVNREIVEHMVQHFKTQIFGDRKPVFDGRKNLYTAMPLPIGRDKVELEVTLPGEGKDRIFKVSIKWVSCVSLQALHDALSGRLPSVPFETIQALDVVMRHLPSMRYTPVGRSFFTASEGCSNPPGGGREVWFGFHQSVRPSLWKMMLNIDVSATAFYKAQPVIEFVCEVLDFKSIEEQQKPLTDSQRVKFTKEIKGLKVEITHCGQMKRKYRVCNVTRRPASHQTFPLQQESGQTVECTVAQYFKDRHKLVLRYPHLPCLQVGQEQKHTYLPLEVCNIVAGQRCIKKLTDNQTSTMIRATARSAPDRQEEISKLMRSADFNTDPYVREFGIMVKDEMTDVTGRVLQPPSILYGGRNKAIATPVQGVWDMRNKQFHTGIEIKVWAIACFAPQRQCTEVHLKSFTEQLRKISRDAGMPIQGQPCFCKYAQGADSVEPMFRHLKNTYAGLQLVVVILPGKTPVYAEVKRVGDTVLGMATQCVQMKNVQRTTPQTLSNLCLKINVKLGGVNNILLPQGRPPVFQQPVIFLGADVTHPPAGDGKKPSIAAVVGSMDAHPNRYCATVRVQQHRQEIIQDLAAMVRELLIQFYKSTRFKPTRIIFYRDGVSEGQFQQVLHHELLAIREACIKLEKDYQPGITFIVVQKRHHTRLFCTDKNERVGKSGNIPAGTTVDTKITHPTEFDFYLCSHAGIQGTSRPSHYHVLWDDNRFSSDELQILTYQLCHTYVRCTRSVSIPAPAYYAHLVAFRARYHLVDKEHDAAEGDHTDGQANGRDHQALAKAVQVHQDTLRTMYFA
Chain of AGO2 F182del (Q9UKV8 other isoform, or with tags, fused parts or gaps S387D;S824A;S828D;S831D;S834A;del182-182): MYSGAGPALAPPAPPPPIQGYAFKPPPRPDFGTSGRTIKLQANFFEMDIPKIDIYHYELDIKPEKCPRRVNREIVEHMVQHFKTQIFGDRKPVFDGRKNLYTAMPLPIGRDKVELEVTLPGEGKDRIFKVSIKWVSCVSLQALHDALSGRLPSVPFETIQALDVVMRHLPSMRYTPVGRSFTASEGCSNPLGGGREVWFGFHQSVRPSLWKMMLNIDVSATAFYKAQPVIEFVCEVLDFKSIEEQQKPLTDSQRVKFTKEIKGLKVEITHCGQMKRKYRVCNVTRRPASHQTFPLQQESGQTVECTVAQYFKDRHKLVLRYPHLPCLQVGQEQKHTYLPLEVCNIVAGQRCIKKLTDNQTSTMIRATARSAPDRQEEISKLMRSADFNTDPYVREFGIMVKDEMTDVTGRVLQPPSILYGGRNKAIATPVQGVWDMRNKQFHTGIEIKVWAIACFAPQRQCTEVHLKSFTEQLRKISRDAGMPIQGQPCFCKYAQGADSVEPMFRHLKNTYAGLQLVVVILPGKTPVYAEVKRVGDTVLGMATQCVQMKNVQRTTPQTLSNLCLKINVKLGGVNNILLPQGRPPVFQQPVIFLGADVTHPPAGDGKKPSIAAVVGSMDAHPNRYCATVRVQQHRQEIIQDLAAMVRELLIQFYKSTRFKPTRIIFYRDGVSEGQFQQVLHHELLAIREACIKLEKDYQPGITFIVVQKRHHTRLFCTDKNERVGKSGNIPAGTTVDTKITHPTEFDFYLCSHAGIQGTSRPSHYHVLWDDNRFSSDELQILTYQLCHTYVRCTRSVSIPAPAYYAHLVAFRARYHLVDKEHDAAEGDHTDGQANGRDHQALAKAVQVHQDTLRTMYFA
Chain of AGO2 WT (phosphosite mutant background) (Q9UKV8 whole entry S387D/S824A/S828D/S831D/S834A): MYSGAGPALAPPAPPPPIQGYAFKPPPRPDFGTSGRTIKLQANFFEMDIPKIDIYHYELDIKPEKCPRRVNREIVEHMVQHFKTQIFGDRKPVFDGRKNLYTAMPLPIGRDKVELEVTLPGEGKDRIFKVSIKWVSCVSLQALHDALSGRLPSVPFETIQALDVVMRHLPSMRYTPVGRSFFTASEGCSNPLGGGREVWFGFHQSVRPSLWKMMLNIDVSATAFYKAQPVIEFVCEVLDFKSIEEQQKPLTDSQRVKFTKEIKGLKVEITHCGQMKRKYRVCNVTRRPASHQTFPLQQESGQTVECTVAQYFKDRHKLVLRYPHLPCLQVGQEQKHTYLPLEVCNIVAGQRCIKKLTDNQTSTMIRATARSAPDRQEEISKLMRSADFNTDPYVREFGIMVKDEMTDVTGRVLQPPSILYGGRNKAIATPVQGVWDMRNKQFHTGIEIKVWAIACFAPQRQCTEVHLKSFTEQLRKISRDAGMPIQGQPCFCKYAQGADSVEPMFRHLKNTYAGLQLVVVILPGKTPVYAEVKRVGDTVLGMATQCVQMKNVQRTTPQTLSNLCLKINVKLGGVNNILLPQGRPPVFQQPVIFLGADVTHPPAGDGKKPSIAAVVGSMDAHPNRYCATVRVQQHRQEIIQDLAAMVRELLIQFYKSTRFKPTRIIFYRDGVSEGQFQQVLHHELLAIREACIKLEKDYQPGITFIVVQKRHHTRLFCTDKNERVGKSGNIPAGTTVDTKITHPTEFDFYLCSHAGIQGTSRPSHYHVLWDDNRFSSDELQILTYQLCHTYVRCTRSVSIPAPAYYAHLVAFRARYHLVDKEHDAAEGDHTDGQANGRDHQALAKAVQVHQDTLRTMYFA
Chain of AGO2 T357M (Q9UKV8 whole entry T357M/S387D/S824A/S828D/S831D/S834A): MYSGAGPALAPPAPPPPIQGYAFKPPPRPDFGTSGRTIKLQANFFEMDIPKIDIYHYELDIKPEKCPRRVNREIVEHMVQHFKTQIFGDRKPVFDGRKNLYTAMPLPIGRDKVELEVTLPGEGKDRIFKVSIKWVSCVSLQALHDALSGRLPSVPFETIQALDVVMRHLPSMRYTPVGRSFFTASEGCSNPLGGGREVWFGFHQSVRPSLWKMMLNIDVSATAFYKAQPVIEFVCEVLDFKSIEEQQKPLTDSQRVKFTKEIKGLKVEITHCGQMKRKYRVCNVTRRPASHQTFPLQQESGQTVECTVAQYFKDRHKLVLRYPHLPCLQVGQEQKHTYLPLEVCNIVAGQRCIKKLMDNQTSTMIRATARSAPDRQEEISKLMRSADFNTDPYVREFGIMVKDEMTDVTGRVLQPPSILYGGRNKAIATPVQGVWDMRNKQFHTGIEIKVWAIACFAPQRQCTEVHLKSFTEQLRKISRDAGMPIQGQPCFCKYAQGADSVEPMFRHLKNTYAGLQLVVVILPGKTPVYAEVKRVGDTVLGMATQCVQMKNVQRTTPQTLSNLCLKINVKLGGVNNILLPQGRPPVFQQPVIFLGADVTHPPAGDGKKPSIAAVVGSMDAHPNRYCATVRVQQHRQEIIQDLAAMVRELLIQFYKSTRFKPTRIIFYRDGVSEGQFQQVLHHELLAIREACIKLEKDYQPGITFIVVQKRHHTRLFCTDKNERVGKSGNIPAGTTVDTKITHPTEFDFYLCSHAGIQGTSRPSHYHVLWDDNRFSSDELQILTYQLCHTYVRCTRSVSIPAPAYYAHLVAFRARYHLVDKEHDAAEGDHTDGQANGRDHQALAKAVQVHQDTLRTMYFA
Chain of AGO2 A367P (Q9UKV8 whole entry A367P/S387D/S824A/S828D/S831D/S834A): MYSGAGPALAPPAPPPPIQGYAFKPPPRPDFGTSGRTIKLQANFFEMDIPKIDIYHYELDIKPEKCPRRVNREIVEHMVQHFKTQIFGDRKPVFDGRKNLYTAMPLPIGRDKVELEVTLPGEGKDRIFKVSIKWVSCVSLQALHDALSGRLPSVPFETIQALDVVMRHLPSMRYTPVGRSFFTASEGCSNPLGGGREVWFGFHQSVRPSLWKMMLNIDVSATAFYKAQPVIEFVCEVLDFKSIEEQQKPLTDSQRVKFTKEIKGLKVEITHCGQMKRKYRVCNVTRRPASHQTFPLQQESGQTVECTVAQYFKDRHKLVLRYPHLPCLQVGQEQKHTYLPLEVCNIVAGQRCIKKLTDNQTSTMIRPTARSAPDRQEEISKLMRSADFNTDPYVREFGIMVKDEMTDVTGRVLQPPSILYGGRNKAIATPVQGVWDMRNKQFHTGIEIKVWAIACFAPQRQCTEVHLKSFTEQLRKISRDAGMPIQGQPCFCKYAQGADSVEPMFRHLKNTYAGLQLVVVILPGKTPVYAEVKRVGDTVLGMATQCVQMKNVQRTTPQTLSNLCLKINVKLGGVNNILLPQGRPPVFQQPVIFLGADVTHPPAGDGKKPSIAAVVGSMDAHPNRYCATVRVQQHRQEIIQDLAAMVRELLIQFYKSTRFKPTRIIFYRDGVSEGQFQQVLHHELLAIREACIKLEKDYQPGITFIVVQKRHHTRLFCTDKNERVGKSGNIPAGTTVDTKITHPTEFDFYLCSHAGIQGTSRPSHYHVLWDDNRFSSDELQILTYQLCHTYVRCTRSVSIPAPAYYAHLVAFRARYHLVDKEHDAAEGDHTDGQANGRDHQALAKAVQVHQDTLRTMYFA

B1: ATGTCCCA (ssRNA)
RNA 1: GAGUUCUACAGUCCGACGAUCCCAACAUGUCCCACACCUGGAAUUCUCGGGUGCCAA
RNA 2: UGGAGUGUGACAAUGGUGUUUG
DNA 1: GATCGTCGGACTGTAGAACTC
DNA 2: TTGGCACCCGAGAATTCCA
modifications: constant regions annealed to DNA blockers; guide miR-122 5' phosphate
In the case of B1, the binding signal in test [1] is 0.155 fold enrichment over input; in the test with AGO2 L192P it was 0.54 fold enrichment over input; with AGO2 A367P, 0.303 fold enrichment over input; in the test with AGO2 T357M, 0.599 fold enrichment over input; in the test with AGO2 F182del, 0.697 fold enrichment over input.

B2: GCACCCCA (ssRNA)
RNA 1: B1 RNA 1 with A27G, U28C, G29A, U30C
RNA 2: UGGAGUGUGACAAUGGUGUUUG
DNA 1: GATCGTCGGACTGTAGAACTC
DNA 2: TTGGCACCCGAGAATTCCA
modifications: constant regions annealed to DNA blockers; guide miR-122 5' phosphate
Turning to B2, the binding signal was 0.164 fold enrichment over input in test [1]; 0.6 fold enrichment over input in the test with AGO2 L192P; 0.263 fold enrichment over input with AGO2 A367P; 0.699 fold enrichment over input in the test with AGO2 T357M; 0.666 fold enrichment over input with AGO2 F182del.

B3: ATGTTCCA (ssRNA)
RNA 1: B1 RNA 1 with C31U
RNA 2: UGGAGUGUGACAAUGGUGUUUG
DNA 1: GATCGTCGGACTGTAGAACTC
DNA 2: TTGGCACCCGAGAATTCCA
modifications: constant regions annealed to DNA blockers; guide miR-122 5' phosphate
In the case of B3, the binding signal was 0.148 fold enrichment over input in test [1]; 0.552 fold enrichment over input with AGO2 L192P; 0.299 fold enrichment over input with AGO2 A367P; 0.682 fold enrichment over input in the test with AGO2 T357M; 0.701 fold enrichment over input with AGO2 F182del.

B4: GCACTCTA (ssRNA)
RNA 1: B1 RNA 1 with A27G, U28C, G29A, U30C, C31U, C33U
RNA 2: UGGAGUGUGACAAUGGUGUUUG
DNA 1: GATCGTCGGACTGTAGAACTC
DNA 2: TTGGCACCCGAGAATTCCA
modifications: constant regions annealed to DNA blockers; guide miR-122 5' phosphate
Regarding B4, the binding signal is 0.168 fold enrichment over input in test [1]; 0.562 fold enrichment over input with AGO2 L192P; 0.306 fold enrichment over input with AGO2 A367P; 0.561 fold enrichment over input with AGO2 T357M; 0.786 fold enrichment over input with AGO2 F182del.

B5: GCACTCTG (ssRNA)
RNA 1: B1 RNA 1 with A27G, U28C, G29A, U30C, C31U, C33U, A34G
RNA 2: UGGAGUGUGACAAUGGUGUUUG
DNA 1: GATCGTCGGACTGTAGAACTC
DNA 2: TTGGCACCCGAGAATTCCA
modifications: constant regions annealed to DNA blockers; guide miR-122 5' phosphate
Take B5: the binding signal in test [1] is 0.143 fold enrichment over input; in the test with AGO2 L192P, 0.491 fold enrichment over input; with AGO2 A367P, 0.33 fold enrichment over input; with AGO2 T357M, 0.457 fold enrichment over input; with AGO2 F182del, 0.887 fold enrichment over input.

B6: ACGCTCCA (ssRNA)
RNA 1: B1 RNA 1 with U28C, U30C, C31U
RNA 2: UGGAGUGUGACAAUGGUGUUUG
DNA 1: GATCGTCGGACTGTAGAACTC
DNA 2: TTGGCACCCGAGAATTCCA
modifications: constant regions annealed to DNA blockers; guide miR-122 5' phosphate
B6: the binding signal is 5.29 fold enrichment over input in test [1]; 12.3 fold enrichment over input with AGO2 L192P; 13.1 fold enrichment over input with AGO2 A367P; 2.94 fold enrichment over input with AGO2 T357M; 16.9 fold enrichment over input with AGO2 F182del.

B7: GTATCCCA (ssRNA)
RNA 1: B1 RNA 1 with A27G, G29A
RNA 2: UGGAGUGUGACAAUGGUGUUUG
DNA 1: GATCGTCGGACTGTAGAACTC
DNA 2: TTGGCACCCGAGAATTCCA
modifications: constant regions annealed to DNA blockers; guide miR-122 5' phosphate
B7: the binding signal in test [1] was 0.162 fold enrichment over input; with AGO2 L192P, 0.517 fold enrichment over input; with AGO2 A367P, 0.408 fold enrichment over input; with AGO2 T357M, 0.614 fold enrichment over input; in the test with AGO2 F182del, 0.832 fold enrichment over input.

B8: ATATTTCA (ssRNA)
RNA 1: B1 RNA 1 with G29A, C31U, C32U
RNA 2: UGGAGUGUGACAAUGGUGUUUG
DNA 1: GATCGTCGGACTGTAGAACTC
DNA 2: TTGGCACCCGAGAATTCCA
modifications: constant regions annealed to DNA blockers; guide miR-122 5' phosphate
B8: the binding signal was 0.141 fold enrichment over input in test [1]; 0.626 fold enrichment over input in the test with AGO2 L192P; 0.373 fold enrichment over input with AGO2 A367P; 0.697 fold enrichment over input with AGO2 T357M; 1.09 fold enrichment over input with AGO2 F182del.

B9: GCGTCTCA (ssRNA)
RNA 1: B1 RNA 1 with A27G, U28C, C32U
RNA 2: UGGAGUGUGACAAUGGUGUUUG
DNA 1: GATCGTCGGACTGTAGAACTC
DNA 2: TTGGCACCCGAGAATTCCA
modifications: constant regions annealed to DNA blockers; guide miR-122 5' phosphate
As to B9, the binding signal is 0.14 fold enrichment over input in test [1]; 0.529 fold enrichment over input in the test with AGO2 L192P; 0.271 fold enrichment over input with AGO2 A367P; 0.646 fold enrichment over input in the test with AGO2 T357M; 0.747 fold enrichment over input in the test with AGO2 F182del.

The record behind these values is publication PMC12529666, “Dysregulation of AGO2-miRNA dynamics underlies the AGO2-associated Lessel–Kreienkamp syndrome”.
